Measured values reported in the supplement of paper PMC8726507.
A number with no mark means an inactive call.

These compounds were tested on Plasmodium falciparum NF54-HGL (transmission to Anopheles stephensi) (assay: percentage of barcode signal found in uninfected mosquitoes (transmission-blocking activity); higher = stronger blocking of transmission to mosquito, active = 80 or more). Conditions: 10 µM; gametocyte preincubation time 24 h; readout time post-feed 8 days.
Description: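 The mixture was fed to Anopheles stephensi in 96-well plates as blood meals tagged with DNA-barcoded Asaia bacteria. Eight days later, mosquitoes were classed infected or uninfected by luminescence (mean + 5 SD of unfed controls). Barcodes were quantified by Luminex MagPlex-TAG in the pooled uninfected and infected Asaia cultures, background-corrected, and the score is % of barcode signal in uninfected mosquitoes = 100*Iu/(Iu+Ii).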
In the case of `COC(=O)c1c(NC(=O)c2c(F)c(F)c(F)c(F)c2F)sc2c1CCCCC2`, the “percentage of barcode signal found in uninfected mosquitoes” value (from here on “percentage of barcode signal found”) is reported as 13.7%. With `CC1CC1C(=O)NC1CCN(CC2(c3ccccc3)CCCCC2)CC1` (stereo not given) the “percentage of barcode signal found” value was 97.6% (active). In the case of `CC(C)c1ncc(-c2ccncc2)c([C@H]2CC[C@H](CNC(=O)c3cccnc3)CC2)n1`, the “percentage of barcode signal found” value is reported as 31.4%. In the case of `Clc1cccc(C(c2ccc(CN3CCNCC3)cc2)n2ccnc2)c1` (stereo not given), the “percentage of barcode signal found” value is reported as 89.4% (active). `CN1CCCC1CCO[C@](C)(c1ccccc1)c1ccc(Cl)cc1` (stereo not given in full) was tested, and the “percentage of barcode signal found” value was 87.8% (active). With `c1csc(-c2cnc3sc(NCC4CCOCC4)nn23)c1` the “percentage of barcode signal found” value was 38.7%. In the case of `c1coc(CNc2nc(N3CCCCC3)nc3ccccc23)c1`, the “percentage of barcode signal found” value is reported as 38.7%. `CCc1nc2ccc(C(=O)NCc3ccc4c(c3)OCO4)cn2c1N(C)Cc1cccs1` was tested, and the “percentage of barcode signal found” value was 22.1%. For `O=C(NCc1nnc2n1CCCCC2)c1ccc(-c2ccc(F)cc2)o1`, the “percentage of barcode signal found” value was -11%. With `Cc1nc2ccccn2c1C(=O)NCc1ccc(Cl)cc1` the “percentage of barcode signal found” value was 48.8%. For `Oc1c(I)cc(I)c2cccnc12`, the “percentage of barcode signal found” value was -1.81%. With `O=C(NCCc1c[nH]c2ccccc12)c1cc2ccccc2oc1=O` the “percentage of barcode signal found” value was -1.49%. For `C[C@H]1c2cccc(O)c2C(=O)C2=C(O)[C@]3(O)C(=O)C(C(N)=O)=C(O)[C@@H](N(C)C)[C@@H]3[C@@H](O)[C@@H]21`, the “percentage of barcode signal found” value was 41.2%. `CC(=O)NC[C@@H]1CN(c2ccc(N3CCOCC3)c(F)c2)C(=O)O1` was tested, and the “percentage of barcode signal found” value was 4.01%. In the case of `COc1ccccc1OCCCCn1c(C2CC2)nc2ccccc21`, the “percentage of barcode signal found” value is reported as 48.5%. For `COC(=O)C1=C(C)NC(C)=C(C(=O)OC(C)C)C1c1cccc2nonc12` (stereo not given), the “percentage of barcode signal found” value was 57.4%. For `CCc1nc2ccccc2n1CC(O)COc1cc(C)ccc1Cl` (stereo not given), the “percentage of barcode signal found” value was 41.3%. For `Cc1ccc2nc(Cl)c(CNCc3cccs3)cc2c1`, the “percentage of barcode signal found” value was 7.16%. In the case of `COc1ccc(C2=NN(C3CCCCCC3)C(=O)C2(C)C)cc1OCCCCOc1ccc(-c2nn[nH]n2)cc1`, the “percentage of barcode signal found” value is reported as 7.2%.

Same assay, conditions: 20 µM; gametocyte preincubation time 24 h; readout time post-feed 8 days
With `OC[C@H]1O[C@@H](n2c3ccc(Cl)cc3c3c(-c4cc5ccccc5o4)ncnc32)C(O)[C@H]1O` (stereo not given in full) the “percentage of barcode signal found” value was 8.88%. `Cc1ccc(NC(=O)c2cc(S(=O)(=O)NC(C)(C)C)ccc2C)nc1` was tested, and the “percentage of barcode signal found” value was 20.2%. In the case of `CC(=O)N(CCN(C(=O)c1ccc(F)cc1)c1ccccc1)c1ccccc1`, the “percentage of barcode signal found” value is reported as 1.19%. `Cn1c(=O)c2c(S(C)(=O)=O)snc2n(C)c1=O` was tested, and the “percentage of barcode signal found” value was 21.4%. `c1ccc(Oc2ccc(-c3cc(N4CCNCC4)[nH]n3)cc2)cc1` was tested, and the “percentage of barcode signal found” value was 27.2%. `O=C(N[C@H](Cc1ccccc1)C(=O)Nc1ccccc1N1CCOCC1)c1cccs1` was tested, and the “percentage of barcode signal found” value was 13.5%. With `O=C(Nc1ccccc1-c1nc2c(C(=O)O)cccc2o1)c1ccccc1` the “percentage of barcode signal found” value was 27.2%. In the case of `COc1cc(Br)cc2cc(C(=O)Nc3cccc(C(F)(F)F)c3)c(=O)oc12`, the “percentage of barcode signal found” value is reported as 19.3%. `COc1cccc(OC)c1C(=O)Nc1ccc(Cl)c(-c2nc3ccccc3s2)c1` was tested, and the “percentage of barcode signal found” value was 13.2%. With `Cc1cc(C)n(-c2ccc(NC(=O)C3CCN(Cc4cnc(C)s4)CC3)cc2)n1` the “percentage of barcode signal found” value was 1.19%. For `C[C@H](c1ccc2c(c1)CCCC2)N(C)c1ncc2c(N)nc(N)nc2n1`, the “percentage of barcode signal found” value was 0.379%. In the case of `CNc1cc(C)nc(C2CN(C(=O)c3n[nH]c4ccccc34)CCO2)c1` (stereo not given), the “percentage of barcode signal found” value is reported as 35.5%. In the case of `Cc1cc(NC(=O)c2ccc(Oc3ccc(Cl)cc3O)o2)no1`, the “percentage of barcode signal found” value is reported as 33%. In the case of `C[C@H](C(N)=O)N1CCCC[C@H]1c1ccc(OCc2cccc(F)c2)cc1`, the “percentage of barcode signal found” value is reported as 25%. For `Cc1cc(Cl)c(S(=O)(=O)N2CCCC2)cc1OCC(=O)NC1CCCCC1`, the “percentage of barcode signal found” value was 1.74%. With `Nc1nccc2ccc(Oc3ccncc3)cc12` the “percentage of barcode signal found” value was 37.6%. In the case of `CCOc1ccccc1NC(C)C(=O)Nc1cc(C(F)(F)F)ccc1N1CCOCC1` (stereo not given), the “percentage of barcode signal found” value is reported as 40.9%. In the case of `O=C(Nc1ccc(C(F)(F)F)c(C(F)(F)F)c1)c1cc(Cl)ccc1O`, the “percentage of barcode signal found” value is reported as 69.4%. With `O=C(c1ccc(F)cc1)N(CCNc1ccccc1)c1ccccc1` the “percentage of barcode signal found” value was 7.39%. For `OCc1ccc(-c2cncc(Nc3cccc(Cl)c3)c2)cc1`, the “percentage of barcode signal found” value was 4.28%. With `CCOc1ccc(-c2nc(CNCCc3ccc(F)cc3)cs2)cc1` the “percentage of barcode signal found” value was 41.8%.
